The results in this text go back to PubChem BioAssay (NCATS).

Experiment [1] is described as follows: AP1 Signaling Pathway (AID 357).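 Further: ME-180 reporter cells stimulated with EGF at its EC50 level; on the % scale 0 is the no-effect control and ±100 the full control effect.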 Conditions: ME-180 (cervical carcinoma) AP-1-bla reporter, EGF-induced, beta-lactamase ratio, 5 h. The essentials:
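Modulation of EGF-driven AP-1 transcription was assessed with a beta-lactamase reporter in ME-180 cells. Compound and EC50 EGF were co-incubated 5 hours at 37 °C before 2.5-hour CCF4 loading at room temperature and dual-emission reading.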

Experiment [2] deals with Cytochrome P450 1A2 (Homo sapiens) (UniProt P05177). Put plainly: p450-cyp1a2 (AID 410; calls by dose curve; further: potency means the concentration at half of the fitted maximal effect;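 on activity change, negative = inhibition: -100% = full effect of reference inhibitor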). The settings on record: recombinant CYP1A2, luciferin-ME demethylation, luminescence; series mostly up to 57 µM. The essentials: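 20nM CYP1A2, 100uM Luciferin-ME (=Km), 100mM KPO4; cpd 10 min RT; +NADPH regen, 60 min RT; stop/detect 20 min; luminescence. Normalized to furafylline 57 uM = full inhibition.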

Experiment [3] can be described thus: NFAT Signaling Pathway (AID 444).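 Further: carbachol stimulus at about its EC50 of 1 µM final; on the % scale 0 is the no-effect control and ±100 the full control effect.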 The settings on record: Jurkat NFAT-bla M1, carbachol, beta-lactamase ratio, 5 h; at 38 µM (top of the series) unless noted. The essentials:
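Jurkat cells with NFAT-driven β-lactamase reporter and co-expressed M1 receptor, stimulated with carbachol (final 1 uM, ~EC50), compound titration, 5 h at 37 °C. CCF4 loaded 1 h at RT; 460/530 nm ratio gave %activity and AC50.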

Experiment [4] in a line: Cell Viability - Jurkat (AID 426;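 active means dose-dependent loss of cell ATP signal giving a full or clear fitted curve, ranked by lower potency value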;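 further: potency means the concentration at half of the fitted maximal effect; cells exposed to compound for 40 hours at 37 °C before ATP read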). The settings on record: qHTS. The essentials:
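Luminescent ATP read-out (CellTiter-Glo, 20 min at room temperature) after 40 hr compound exposure at 37 °C of Jurkat E6-1 cells, 5000/well. Decreased ATP taken as cytotoxicity; AC50 from standard Hill equation.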

Experiment [5] in a line: Cell Viability - Hek293 (AID 427;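 active means compounds whose dose-response curve shows a full or clear partial loss of cell viability, called from curve shape rather than a numeric limit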;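 further: potency means the concentration at half of the fitted maximal effect; cells exposed to compound for 40 hours at 37 °C before reading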). The settings on record: qHTS. Summed up: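 qHTS, human embryonic kidney (adenovirus-transformed) cells; 40 hr cpd, 37 °C; CellTiter-Glo ATP luminescence. Norm: DMSO = 0, 100 uM tamoxifen = 100% inhibition. Hill-fit AC50.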
Experiment [6] is described as follows: Cell Viability - HepG2 (AID 433; calls by dose curve;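 further: potency means the concentration at half of the fitted maximal effect; cells exposed to compound for 40 hours; potency for ATP loss meaning cytotoxicity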). The settings on record: qHTS. Summed up: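 ATP luminescence (CellTiter-Glo) after 40 h compound exposure, 37 °C, HepG2, 1500 cells/well, complete medium. Normalized: DMSO = basal, 100 uM tamoxifen = 100% inhibition. AC50 via standard Hill equation.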
The nature of experiment [7]: Cell Viability - MRC5 (AID 434; calls by dose curve;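 further: potency means the concentration at half of the fitted maximal effect; cells exposed to compound for 40 hours at 37 °C; potency reflects cytotoxicity seen as loss of intracellular ATP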). Conditions: MRC5 lung fibroblast viability, qHTS. The essentials:
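ATP luminescence read-out (CellTiter-Glo, 20 min RT) after 40 hr, 37 °C compound exposure of 1500 MRC5 cells/well. Data normalized to DMSO (basal) and 100 uM tamoxifen (100% inhibition); AC50 from standard Hill equation.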

Experiment [8] in a line: Cell Viability - SK-N-SH (AID 435; calls by dose curve; further: potency means the concentration at half of the fitted maximal effect). The settings on record: SK-N-SH neuroblastoma cell viability qHTS. The essentials:
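CellTiter-Glo ATP luminescence, 20 min RT read; cells pre-plated 5 hr, compound 40 hr at 37 °C, 1500 cells/well, complete medium. Normalized DMSO = 0, 100 uM tamoxifen = 100% inhibition; Hill-fit AC50.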

Values joined by “and” are separate entries in the source; they are usually repeats but may differ in a detail not shown here. Equal entries are not always repeated. Results filed as inconclusive are left out. Some compounds were tested as several samples or in several runs, with calls that do not always agree. Active and inactive are the calls of the source. Unless noted, the call rests on the fitted dose curve; in most records, active means well fitted curve in either direction with a large enough effect (not every such curve was filed as active); inconclusive means small, poorly fitted or top-dose-only effect, or another doubt; inactive means flat fitted curve, though single readings scatter.

Sequence of Cytochrome P450 1A2 (Homo sapiens) (P05177 whole entry, looked up): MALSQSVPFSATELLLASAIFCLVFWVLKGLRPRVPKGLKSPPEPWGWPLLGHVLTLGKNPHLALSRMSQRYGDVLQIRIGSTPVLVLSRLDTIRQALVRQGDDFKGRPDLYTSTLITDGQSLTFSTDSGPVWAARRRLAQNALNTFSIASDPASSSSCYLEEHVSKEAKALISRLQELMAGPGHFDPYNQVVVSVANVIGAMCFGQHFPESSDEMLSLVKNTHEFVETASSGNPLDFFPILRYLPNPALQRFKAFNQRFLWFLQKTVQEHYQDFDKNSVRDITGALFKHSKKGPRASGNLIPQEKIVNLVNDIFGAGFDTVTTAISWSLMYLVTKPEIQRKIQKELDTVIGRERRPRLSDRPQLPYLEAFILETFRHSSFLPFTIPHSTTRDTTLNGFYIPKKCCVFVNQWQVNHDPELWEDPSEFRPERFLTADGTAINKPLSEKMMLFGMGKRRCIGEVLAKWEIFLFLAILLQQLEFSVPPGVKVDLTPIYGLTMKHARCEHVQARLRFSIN

For `CC1(C)CCC=[N+]1[O-]`, the figures for the activity change, negative = inhibition in experiment [1] (at 38 µM (top of the series)) and in experiment [3] were -4.03% (inactive) and -6.56% (inactive), respectively. In experiment [2], the Potency result is “inactive”.

Regarding `N#C/C(=C\c1ccc(O)c(O)c1)C(=O)c1ccc(O)c(O)c1`, the activity change, negative = inhibition was -8.79% (inactive) in experiment [1] (at 38 µM (top of the series)) and -9.14% (inactive) in experiment [3]. Further, the Potency in experiment [2] is 31.6 µM (active).

With `COc1ccc(/C=C/C(=O)Nc2ccccc2C(=O)O)cc1OC`, the activity change, negative = inhibition in experiment [1] (at 17.2 µM (top of the series)) is -28.6% (inactive); in experiment [3], 22.7% [at 17.2 µM] (inactive).

Turning to `COC(=O)c1c(C)[nH]c(C)c1C(=O)c1ccccc1Cc1ccccc1`, the activity change, negative = inhibition in experiment [1] (at 38 µM (top of the series)) is -27.5% (inactive); in experiment [3], 4.44% (inactive). In experiment [2], the Potency was 1.26 µM (active) and 251 nM (active).

For the molecule `O=C1C(SCCO)=C(SCCO)C(=O)c2ccccc21`, the activity change, negative = inhibition in experiment [1] (at 38 µM (top of the series)) was -104% (active); in experiment [3], -94.5% (active). Moreover, the Potency in experiment [2] is 12.6 µM (active) and 631 nM (active).

Turning to `O=C(O)c1ccccc1Nc1cccc(C(F)(F)F)c1`, the activity change, negative = inhibition was -4.38% (inactive) and -13.2% (inactive) in experiment [1] (at 17.2 µM (top of the series)); -44% [at 17.2 µM] (inactive) in experiment [3]. Further, in experiment [2], the Potency was 3.98 µM (active).

Take `Clc1ccc(N2CCN(Cc3c[nH]c4ncccc34)CC2)cc1`: the values for the activity change, negative = inhibition in experiment [1] (at 38 µM (top of the series)) and in experiment [3] were -4.78% (inactive) and -18.8% (inactive), respectively. Moreover, the Potency entry in experiment [2] is “inactive and 15.8 µM (active)”.

In the case of `Cc1c(Nc2ncccc2C(=O)O)cccc1C(F)(F)F`, the activity change, negative = inhibition in experiment [1] (at 17.2 µM (top of the series)) was -17.9% (inactive); in experiment [3], -13.1% [at 17.2 µM] (inactive). Further, the Potency in experiment [2] is 12.6 µM (active).

In the case of `CCCn1c(=O)c2[nH]c(-c3ccc(OCC(=O)NCCN)cc3)nc2n(CCC)c1=O`, the activity change, negative = inhibition in experiment [1] (at 38 µM (top of the series)) is 6.39% (inactive); in experiment [3], -8.17% (inactive). Moreover, the Potency entry in experiment [2] was “inactive”.

`COc1cc(/C=C/C(=O)CC(=O)/C=C/c2ccc(O)c(OC)c2)ccc1O`: the activity change, negative = inhibition in experiment [1] (at 17.2 µM (top of the series)) was 22.5% (inactive). Besides, the Potency is 28.2 µM (active) in experiment [4]; 42.7 µM (active) in experiment [5]; > 92 µM (inactive) in experiment [6]; 45.2 µM (active) in experiment [7]; 22.9 µM (active) in experiment [8].

For `O=C(O)c1cc([N+](=O)[O-])ccc1NCCCc1ccccc1`, the results for the activity change, negative = inhibition in experiment [1] (at 38 µM (top of the series)) and in experiment [3] were -8.1% (inactive) and 5.3% (inactive), respectively. Also, the Potency in experiment [2] was 31.6 µM (active).
